Article PMC5540273 (PLoS ONE, 2017)

Key:
Settings in all cases: concentration: 1 μM, replicates: in singlicate; n = 1
TESK1 = system: TESK1
TGFBR1 = system: TGFBR1
TGFBR2 = system: TGFBR2
TIE1 = system: TIE1
TIE2 = system: T1, TIE2
T1 construct: gene TEK

TLK1 = system: TLK1
TLK2 = system: TLK2
TNIK = system: TNIK
TNK1 = system: TNK1
TNK2 = system: TNK2
TNNI3K = system: TNNI3K
TRKA = system: T2, TRKA
T2 construct: gene NTRK1

TRKB = system: TRKB
TRKC = system: T3, TRKC
T3 construct: gene NTRK3

TRPM6 = system: TRPM6
TSSK1B = system: TSSK1B
TSSK3 = system: TSSK3
TTK = system: TTK
TXK = system: TXK
[1] = system: TYK2(JH1domain-catalytic)
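Note: KINOMEscan kinase panel screen.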

Row | Structure (SMILES) | %Inh (TESK1) | %Inh (TGFBR1) | %Inh (TGFBR2) | %Inh (TIE1) | %Inh (TIE2) | %Inh (TLK1) | %Inh (TLK2) | %Inh (TNIK) | %Inh (TNK1) | %Inh (TNK2) | %Inh (TNNI3K) | %Inh (TRKA) | %Inh (TRKB) | %Inh (TRKC) | %Inh (TRPM6) | %Inh (TSSK1B) | %Inh (TSSK3) | %Inh (TTK) | %Inh (TXK) | %Inh [1]
1 | CC(C)NCC(Cc1ccccc1)NC(=O)c1cc(Br)c(-c2ccnc3[nH]ccc23)s1.Cl.Cl (stereo not drawn) [GSK1383281] | 47% | 1% | 0% | 69% | 0% | 8% | 13% | 5% | 0% | 0% | 0% | 75% | 64% | 52% | 0% | 32% | 2% | 58% | 79% | 53%
2 | N#Cc1cnc2cc(-c3cnc(CNCCN4CCOCC4)s3)ccc2c1Nc1ccc(Oc2ccccc2)cc1 [GW664114] | 6% | 6% | 0% | 11% | 6% | 21% | 11% | 92.9% | 99% | 94.6% | 2% | 55% | 42% | 46% | 48% | 1% | 8% | 0% | 71% | 0%
3 | COc1ccc(C)c(Nc2ccnc(Nc3ccc(-c4cnc[nH]4)cc3)n2)c1.Cl [GW784041] | 21% | 39% | 34% | 0% | 36% | 0% | 0% | 9% | 44% | 36% | 100% | 0% | 0% | 0% | 0% | 10% | 0% | 15% | 15% | 44%
4 | Nc1ncnc2scc(-c3ccc(NC(=O)Cc4cc(F)ccc4F)cc3)c12.O=C(O)C(F)(F)F [SB-731254-M] | 51% | 4% | 20% | 98.7% | 77% | 11% | 1% | 27% | 44% | 2% | 0% | 62% | 72% | 71% | 31% | 0% | 0% | 0% | 8% | 2%
5 | Cc1cccc(Nc2nc(NCCN)ncc2C(N)=O)c1 [GSK1292139] | 0% | 0% | 0% | 0% | 0% | 18% | 17% | 89% | 0% | 0% | 0% | 72% | 57% | 43% | 44% | 38% | 55% | 36% | 11% | 44%
6 | CN(C)CCOc1ccc(-c2cc(-c3ccc(Cl)c(O)c3)c(-c3ccncc3)[nH]2)cc1.Cl.Cl [SB-684387] | 19% | 54% | 75% | 4% | 39% | 16% | 7% | 33% | 28% | 15% | 60% | 9% | 21% | 36% | 36% | 0% | 15% | 0% | 56% | 8%
7 | CN(c1ccc(NC(=O)N2CCN(CCCN3CCOCC3)CC2)cc1)c1ccnc(Nc2ccc(CS(C)(=O)=O)cc2)n1.Cl [GW830899] | 9% | 6% | 59% | 0% | 16% | 2% | 0% | 15% | 41% | 12% | 5% | 0% | 0% | 0% | 0% | 3% | 0% | 26% | 38% | 31%
8 | CN1CCN(Cc2ccc(NC(=O)Nc3ccc(N(C)c4ccnc(Nc5ccc(CS(C)(=O)=O)cc5)n4)cc3)cc2)CC1.Cl [GW827654] | 0% | 25% | 81% | 96.9% | 80% | 25% | 0% | 90.9% | 20% | 97.7% | 46% | 91.4% | 92% | 92.5% | 0% | 0% | 47% | 28% | 85% | 97.9%
9 | CN(c1ccc(F)c(NC(=O)c2cccc(OC(C)(C)C#N)c2Cl)c1)c1ccc2nc(NC(=O)C3CC3)sc2n1 | 6% | 3% | 0% | 67% | 0% | 2% | 0% | 95.6% | 42% | 0% | 36% | 6% | 0% | 11% | 9% | 24% | 2% | 6% | 5% | 11%
10 | CC(C)c1nc(-c2cccc(NS(=O)(=O)c3c(F)cccc3F)c2)c(-c2ccnc(Nc3ccc(N4CCOCC4)nc3)n2)s1.Cl [GSK1723980] | 100% | 93.1% | 92.4% | 92.5% | 97.2% | 16% | 0% | 12% | 100% | 98.5% | 52% | 61% | 0% | 14% | 27% | 0% | 19% | 61% | 92.7% | 45%
11 | COc1ccc(C2=C(Nc3cccc(O)c3)C(=O)NC2=O)cc1 [SB-390766] | 12% | 20% | 0% | 0% | 0% | 0% | 4% | 0% | 0% | 5% | 27% | 0% | 41% | 51% | 30% | 8% | 12% | 0% | 8% | 25%
12 | O=C1NC(=O)C(c2ccccc2Cl)=C1Nc1cccc(Cl)c1 [SB-342409] | 20% | 4% | 71% | 7% | 0% | 68% | 50% | 0% | 12% | 18% | 98.7% | 0% | 0% | 9% | 13% | 100% | 8% | 0% | 33% | 12%
13 | CCOc1nccc(-c2c(-c3ccc(F)cc3)ncn2C2CCNCC2)n1 [SB-249175] | 12% | 19% | 11% | 23% | 19% | 0% | 15% | 49% | 21% | 0% | 4% | 47% | 21% | 18% | 18% | 0% | 34% | 0% | 10% | 45%
14 | Cc1ccccc1CC(=O)N1CCc2cc(-c3cn(C)c4ncnc(N)c34)ccc21 [GSK2603346] | 45% | 0% | 3% | 87% | 48% | 0% | 0% | 0% | 0% | 27% | 0% | 39% | 14% | 21% | 40% | 0% | 26% | 0% | 0% | 0%
15 | Cc1cc(-c2c(-c3ccc(F)cc3)ncn2CCCN2CCOCC2)nc(N)n1 [SB-222517] | 14% | 0% | 0% | 27% | 20% | 0% | 34% | 0% | 26% | 0% | 0% | 0% | 0% | 0% | 15% | 0% | 0% | 48% | 14% | 0%
